Measured values as given in PubChem BioAssay AID1159580 (chemical genetic matrix, 2015).
Values joined by “and” are separate entries in the source; they are usually repeats but may differ in a detail not shown here. Identical values can stand only once. The whole screen tested about 5,500 compounds, of which about 2,000 (36%) were called active. Not shown: some 18% with an inconclusive outcome. Rule as the data show it: active = normalized growth mostly below about 0.91 (no sharp cut-off); inconclusive = no clear call, values can overlap the other calls; inactive = mostly above about 0.92. The list shows a part of the results.

Test: chemical genetic growth profiling, strain panel (AID 1159580);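 also: tested at 20 µM; growth read once vehicle control cultures reached saturation at 30 °C; 1 = growth at the plate median or of vehicle wells; lower values mean less growth of the strain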
Details: S. cerevisiae deletion strains, growth OD

Measured: normalized growth

C=C1C(=O)O[C@@H]2C3O[C@]3(C)CC/C=C(\C)CC[C@@H]12 (stereo partly specified)
inactive: locus YAL021C, strain ccr4, stronger effect = lower value 0.967 | locus YAL026C, strain drs2, stronger effect = lower value 0.914 | locus YAL030W, strain snc1, stronger effect = lower value 0.983 | locus YBL061C, strain skt5, stronger effect = lower value 1.01 | locus YBR009C, strain hhf1, stronger effect = lower value 0.977 | locus YBR021W, strain FUR4, stronger effect = lower value 1.06 | locus YBR023C, strain chs3, stronger effect = lower value 0.964 | locus YBR171W, strain sec66, stronger effect = lower value 0.975 | locus YBR229C, strain ROT2, stronger effect = lower value 0.941 | locus YBR231C, strain swc5, stronger effect = lower value 1.01 | locus YBR279W, strain paf1, stronger effect = lower value 0.948 | locus YCL011C, strain gbp2, stronger effect = lower value 0.978 | locus YCL016C, strain dcc1, stronger effect = lower value 0.946 | locus YCL069W, strain vba3, stronger effect = lower value 1 | locus YCR088W, strain abp1, stronger effect = lower value 0.983 | locus YDL005C, strain med2, stronger effect = lower value 0.989 | locus YDL040C, strain nat1, stronger effect = lower value 0.993 | locus YDL134C, strain PPH21, stronger effect = lower value 0.903 | locus YDL185W, strain tfp1, stronger effect = lower value 0.913 | locus YDR001C, strain nth1, stronger effect = lower value 0.997 | locus YDR069C, strain doa4, stronger effect = lower value 0.981 | locus YDR150W, strain NUM1, stronger effect = lower value 0.917 | locus YDR159W, strain sac3, stronger effect = lower value 1.02 | locus YDR195W, strain ref2 1.06 | locus YDR297W, strain sur2, stronger effect = lower value 0.998 | locus YDR334W, strain swr1, stronger effect = lower value 0.987 | locus YDR335W, strain msn5, stronger effect = lower value 0.976 | locus YEL003W, strain gim4, stronger effect = lower value 0.973 | locus YEL037C, strain rad23, stronger effect = lower value 0.992 | locus YEL061C, strain CIN8 (second series), stronger effect = lower value 1 | locus YER015W, strain faa2, stronger effect = lower value 0.993 | locus YER016W, strain bim1, stronger effect = lower value 0.997 | locus YER111C, strain swi4, stronger effect = lower value 0.992 | locus YER155C, strain BEM2 (second series), stronger effect = lower value 0.888 | locus YFR010W, strain ubp6, stronger effect = lower value 0.992 | locus YGL078C, strain dbp3, stronger effect = lower value 0.937 | locus YGL167C, strain pmr1, stronger effect = lower value 0.97 | locus YGL173C, strain kem1, stronger effect = lower value 0.956 | locus YGL227W, strain vid30, stronger effect = lower value 0.999 | locus YGL240W, strain doc1, stronger effect = lower value 0.962 | locus YGL253W, strain hxk2, stronger effect = lower value 0.963 | locus YGR252W, strain gcn5, stronger effect = lower value 0.771 | locus YHR013C, strain ard1, stronger effect = lower value 0.894 | locus YHR027C, strain rpn1, stronger effect = lower value 0.991 | locus YHR079C, strain IRE1, stronger effect = lower value 0.966 | locus YHR094C, strain hxt1, stronger effect = lower value 0.934 | locus YHR142W, strain chs7, stronger effect = lower value 0.962 | locus YHR200W, strain rpn10, stronger effect = lower value 0.924 | locus YIL125W, strain kgd1, stronger effect = lower value 0.937 | locus YJL092W, strain hpr5, stronger effect = lower value 0.987 | locus YJL095W, strain BCK1 (second series), stronger effect = lower value 0.976 | locus YJL115W, strain asf1, stronger effect = lower value 0.991 | locus YJL129C, strain trk1, stronger effect = lower value 1 | locus YJL134W, strain LCB3, stronger effect = lower value 0.943 | locus YJL154C, strain vps35, stronger effect = lower value 0.998 | locus YJL164C, strain tpk1, stronger effect = lower value 0.95 | locus YJL166W, strain qcr8, stronger effect = lower value 0.961 | locus YJL187C, strain SWE1, stronger effect = lower value 0.963 | locus YJR066W, strain TOR1, stronger effect = lower value 0.937
active: locus YAL013W, strain DEP1, stronger effect = lower value 0.878 | locus YCL029C, strain bik1, stronger effect = lower value 0.905 | locus YDL035C, strain GPR1, stronger effect = lower value 0.838 | locus YDL074C, strain BRE1, stronger effect = lower value 0.671 | locus YDL101C, strain DUN1, stronger effect = lower value 0.87 | locus YDL192W, strain arf1, stronger effect = lower value 0.729 | locus YDR101C, strain arx1, stronger effect = lower value 0.864 | locus YDR137W, strain rgp1, stronger effect = lower value 0.556 | locus YDR162C, strain NBP2, stronger effect = lower value 0.455 | locus YDR318W, strain mcm21, stronger effect = lower value 0.739 | locus YDR388W, stronger effect = lower value 0.901 | locus YDR392W, strain spt3, stronger effect = lower value 0.532 | locus YDR502C, strain sam2, stronger effect = lower value 0.818 | locus YEL061C, strain CIN8, stronger effect = lower value 0.86 | locus YER110C, stronger effect = lower value 0.879 | locus YER155C, strain BEM2, stronger effect = lower value 0.798 | locus YER167W, strain BCK2, stronger effect = lower value 0.694 | locus YGL086W, strain mad1, stronger effect = lower value 0.792 | locus YGL248W, strain PDE1, stronger effect = lower value 0.879 | locus YGR078C, strain PAC10, stronger effect = lower value 0.695 | locus YGR135W, strain pre9, stronger effect = lower value 0.749 | locus YGR229C, strain SMI1, stronger effect = lower value 0.396 | locus YHR079C, strain IRE1 (second series), stronger effect = lower value 0.861 | locus YHR129C, strain ARP1, stronger effect = lower value 0.801 | locus YIL066C, strain RNR3, stronger effect = lower value 0.7 | locus YIL073C, strain SPO22, stronger effect = lower value 0.588 | locus YIR030C, strain dcg1, stronger effect = lower value 0.912 | locus YJL168C, strain set2, stronger effect = lower value 0.914 | locus YJL187C, strain SWE1 (second series), stronger effect = lower value 0.866 | locus YJR043C, strain POL32, stronger effect = lower value 0.752
0.446 (active) and 0.99 (inactive): locus YJL095W, strain BCK1, stronger effect = lower value
0.722 (active) and 0.968 (inactive): locus YHR030C, strain SLT2, stronger effect = lower value
